Screens from PubChem.
Sampled rows, rich in hits. Any-hit rate of the full collection: about 1.7%.
ATG4B inh – ATG4B protease inhibitors, primary screen, biochemical, fluorescence, uHTS | 340,000 compounds, 0.51% hits | ATG4B cleavage of LC3-PLA2, NBD-HPC fluorescence, 1 h | AID 504462, 2011 | inhibition, % at 8.33 µM | Cysteine protease ATG4B (Homo sapiens), Q9Y4P1; in the data active means inhibition above about 40%
Rin1 Abl inh – inhibitors of Rin1-Abl protein binding, primary screen, biochemical, TR-FRET; inhibition, % at 7.35 µM; 360,000 compounds, 0.4% hits; in the data active means inhibition above about 5%, passing the limit was not always enough
SUMO1-SIM PPI – modulators of SUMO1 protein-protein interactions, primary screen, biochemical, uHTS; Small ubiquitin-related modifier 1 (Homo sapiens), P63165; SUMO1 binding to a labelled peptide, TR-FRET, 1 h; inhibition, % at 20 µM; 360,000 compounds, 0.33% hits; AID 602429, 2012; in the data active means inhibition above about 37%
Neddyl block – inhibitors of cullin neddylation, primary screen, biochemical, TR-FRET, uHTS, NAE and Ubc12; inhibition, % at 25 µM; 360,000 compounds, 0.58% hits; in the data active means inhibition above about 36%
ATG4B confirm – ATG4B protease inhibitors, retest, confirmation, biochemical, fluorescence, single concentration; inhibition, % at 8.33 µM; ATG4B protease fluorescent substrate cleavage assay; shares compounds with ATG4B inh; 320 compounds, 92% hits; in the data active means inhibition above about 39%
PLA2 ctr – PLA2 enzyme inhibition, counter-screen for ATG4B inhibitor project, biochemical, single concentration, uHTS hits; shares compounds with ATG4B inh; purified PLA2, NBD-C6-HPC fluorescence, 45 min; inhibition, % at 8.33 µM; 1,600 compounds, 66% hits; in the data active means inhibition above about 50%
* marks the source's active call; other numbers are inactive results; i = inactive; nt = no result given.

SMILES	ATG4B inh	Rin1 Abl inh	SUMO1-SIM PPI	Neddyl block	PLA2 ctr	others
Cc1ccccc1Cn1cc(NC(=O)CSc2nc3c(c(C(F)(F)F)n2)CCc2ccccc2-3)cn1	78*	-1	6	2	73*
COc1ccc(NC(=O)N(C)[C@H]2C[C@H]3c4[nH]c5ccc(-c6cccc(C)c6)cc5c4CCN3C[C@H]2[C@H](C)O)cc1	nt	-2	-44	24	nt
O=C(O)CCN1C(=O)/C(=C/c2cn(-c3ccccc3)nc2-c2cccs2)SC1=S	18	1	-4	-15	nt
Cc1nnc(N2CCCC(C(=O)NCc3cccc(F)c3)C2)c2nn(-c3ccccc3)c(C)c12 (centres undefined)	50*	0	-1	39	37
CC(=O)Nc1cc(-c2ccccc2Cl)cn2c(-c3ccc(S(C)(=O)=O)cc3)cnc12	nt	-5	-13	nt	nt
CC(CSC(=O)c1ccccc1)C(=O)N1c2ccccc2CC1C(=O)O (centres undefined)	nt	5	8	-1	nt
C1=C(CCNc2ncnc3c2[nH]c2ccccc23)CCCC1	49*	-3	2	32	64*
Cc1ccc(-c2nnc(-c3cccc4ccccc34)o2)cc1	-7	-1	6	nt	nt
N#C/C(=C\c1ccc(OCC(N)=O)cc1)c1ccccc1	45*	-3	-22	-16	53*
O=C(COC(=O)c1ccc(O)cc1O)N=c1sccn1Cc1ccccc1Cl	43*	1	20	3	57*
C/C=C(/C)C(=O)Nc1cccc(C2=NOC3(C2)C[C@@H](C(N)=O)N(C(=O)CC(c2ccccc2)c2ccccc2)C3)c1 (some centres undefined)	-20	0	6	8	nt
O=c1[nH][nH]c2c1[C@@H](c1ccc(F)cc1)O[C@H](CCOCc1ccccc1)C2	nt	nt	2	0	nt
O=C(COC(=O)c1ncc(Cl)c(Cl)c1Cl)c1ccc(Cl)s1	40	-4	-2	-278	22
CCOC(=O)CSc1nc2ccccc2c(=O)n1CC(C)C	57*	1	-3	1	56*
O=C(NC(=S)Nc1cc(-c2nc3ccccc3[nH]2)ccc1Cl)c1ccc2c(c1)OCO2	52*	-2	4	-1	60*
Cc1ccc(-c2nc(-c3cccnc3)sc2CC(=O)Nc2ccc3nc(C)sc3c2)cc1	45*	-3	-6	-80	12
O=C(OC1CCOC1=O)c1ccc(S(=O)(=O)N2CCCCCC2)cc1 (centres undefined)	-13	2	-1	-15	nt
COc1ccc(NC(=O)C2(C)Cc3c(-c4ccc5c(c4)OCO5)ccnc3O2)cn1 (centres undefined)	nt	5	7	nt	nt
CC(=O)N1C[C@@H](CO)[C@@H](N(C)C(=O)C(C)(C)C)C[C@H]1c1ccccc1	nt	3	5	-2	nt
Oc1ccccc1C1CCCCC1c1ccccc1 (centres undefined)	52*	3	1	4	49
O=C1CS/C(=N/N=C/c2ccccc2)N1c1ccc(O)cc1	-9	0	3	-4	nt
O=S(=O)(Nc1nc2ccccc2nc1N1CCN(c2ccccc2F)CC1)c1ccc(Cl)cc1	71*	1	0	21	68*
C[C@@H]1CN([C@@H](C)CO)C(=O)c2cc(Br)cnc2O[C@H]1CN(C)C(=O)c1ccccc1F	nt	-2	-6	-7	nt
CN1CCN(C(=O)c2ccc3c(c2)NC(=O)/C(=C/c2ccccc2)S3)CC1	18	-5	-29	-28	nt
O=C(c1ccc(COc2ccccc2Br)cc1)N1CCCCCC1	44*	-1	0	-10	55*
SMILES	ATG4B inh	Rin1 Abl inh	SUMO1-SIM PPI	Neddyl block	PLA2 ctr	others
Cc1cc2oc(=O)cc(CN(C)Cc3ccccc3)c2cc1C	nt	2	6	-2	nt
Cc1ccc(C)c(Cn2nnc(C(=O)Nc3ccc4c(c3)OCCO4)c2N)c1	55*	6	0	21	65*
O=C(CCCn1c(=S)[nH]c2cc3c(cc2c1=O)OCO3)N1CCN(c2ccc(Cl)cc2)CC1	53*	2	1	-107	57*
Cc1ccc(-n2cccc2/C=C2\C(=N)N3N=C(c4ccco4)SC3=NC2=O)cc1	78*	0	104*	-6	62*
Cc1c(Cl)c([N+](=O)[O-])nn1CCCC(=O)Nc1cccc(Cl)c1Cl	60*	2	-12	-12	67*
CC(C)C[C@H]1CN(CCCC[C@@H]2CNC(=O)C(=O)N2Cc2ccccc2)C(=O)C(=O)N1CCc1ccccc1	nt	nt	0	-4	nt
O=C(NCCc1ccc(Cl)cc1Cl)c1ccc2nc[nH]c2c1	43*	1	1	7	51*
CSC12CCCN(CCC(C(C)(C)C)C1)C2=O (centres undefined)	nt	nt	9	0	nt
CCOC(=O)c1[nH]c2ccc(OC)cc2c1NC(=O)c1ccc2c(c1)OCO2	-12	-2	-6	8	nt
O=C(Nc1ccc(Cl)cc1)NC1CCCc2ccccc21 (centres undefined)	68*	3	0	-6	66*
CC(=O)Cn1c2ccccc2n2nc(CCC(=O)O)c(=O)nc12	0	2	1	nt	nt
O=C(Nc1ccc(-c2nc3ccccc3c(=O)o2)cc1)c1ccco1	20	-3	16	33	nt
O=S1(=O)C=C[C@H](COCc2ccccc2)N1	nt	1	2	3	nt
O=C(N/N=C/c1ccccc1Br)c1ccc(CSc2cccc3cccnc23)cc1	8	2	-4	37	nt
CCOC(=O)c1oc2ccccc2c1NC(=O)c1ccc2c(c1)OCO2	0	-1	0	8	nt
CCOC(=O)c1ccc(/C=C2/C=C(c3ccccc3)N(c3ccc(Cl)c(C(=O)O)c3)C2=O)cc1	56*	3	27	15	41	ATG4B confirm=77*
COC1=CC(=O)C(O)=C(CCCCCCC/C=C/CCCCCCCC2=C(O)C(=O)C=C(OC)C2=O)C1=O	52*	0	79*	-10	78*
COC(=O)[C@@H]1Cc2c([nH]c3ccccc23)C2CCC(=O)N21 (some centres undefined)	2	0	-5	11	nt
Cc1cccn2c(=O)c(/C=C(\C#N)C(=O)NCc3ccco3)c(N3CCCC(C)C3)nc12 (centres undefined)	51*	2	-16	12	68*
CCCCC(=O)Nc1ccccc1N1CCOCC1	-3	4	1	4	nt
CN1CCN(C2=C(NS(=O)(=O)c3cccs3)C(=O)c3ccccc3C2=O)CC1	-4	-10	-31	-38	nt
Cc1cc(OCC(=O)Nc2ccc(S(=O)(=O)NC3=NCCCCC3)cc2)c(C(C)C)cc1Cl	48*	0	1	-2	56*
